Compound activity: PubChem, National Center for Advancing Translational Sciences (NCATS)
Only a selection was taken, and hits are over-represented in it overall.
CHX counter: affects cycloheximide protein synthesis inhibition readout, counter-screen | cell reporter, cycloheximide protein synthesis inhibition counterscreen | max response, % | hit rate 12% among 300,000 | AID 2314; in the data active = max response mostly above about 13%, no sharp cut-off; inactive = mostly below about 14%; note: read at 38.3 µM for the half of the compounds with a filed dose; 0% is about no effect
AmpC inh no detg: blocks E. coli AmpC beta-lactamase in detergent-free assay. hit rate 0.52% among 330,000. AID 485341. Potency, µM (series often up to 57.1 µM), without a hit: at the highest dose activity change, negative = inhibition, most hits filed as inhibitors. AmpC nitrocefin hydrolysis, absorbance 480 nm, 0.0001% Triton;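 note: potency is the fitted concentration of half-maximal effect; plate controls were no compound for no effect and no enzyme for full effect; nearly all actives have a fitted effect of over 20% in size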
Target sequence (P00811 whole entry, looked up): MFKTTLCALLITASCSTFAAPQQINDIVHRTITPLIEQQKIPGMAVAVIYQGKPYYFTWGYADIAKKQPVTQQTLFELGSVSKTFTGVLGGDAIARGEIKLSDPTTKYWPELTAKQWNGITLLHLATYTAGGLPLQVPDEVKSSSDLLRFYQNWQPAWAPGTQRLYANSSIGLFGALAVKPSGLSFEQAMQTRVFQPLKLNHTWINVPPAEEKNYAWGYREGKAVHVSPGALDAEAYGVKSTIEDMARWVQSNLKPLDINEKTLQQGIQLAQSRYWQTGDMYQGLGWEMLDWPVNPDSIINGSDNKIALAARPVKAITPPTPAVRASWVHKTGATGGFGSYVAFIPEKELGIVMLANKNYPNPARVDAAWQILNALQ
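20 mM phosphate pH 7.0 + 0.01% (detergent screen) or 0.0001% Triton X-100; 5.3 nM AmpC reagent; cpd preinc 15 min RT; nitrocefin (800 uM stock) to start; A480 q20 s × 4 min; Activity was normalised to no-enzyme and no-compound control wells.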
AMA1-RON2 inh: inhibitors of Plasmodium falciparum AMA1-RON2 interaction; AlphaScreen AMA1-biotinylated RON2 peptide binding; hit rate 0.2% among 360,000; Potency, µM (top dose mostly 58.2 µM), without a hit: top-dose activity change, negative = inhibition, most hits filed as inhibitors;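 note: potency is the fitted concentration of half-maximal effect; 0% = vehicle wells and -100% = peptide control; nearly all actives have a fitted effect of over 45% in size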
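AMA1 (3D7) with his tag at 25 nM final met compounds first, then biotinylated RON2 peptide at 25 nM; detection used donor plus acceptor beads, 10 µg/mL apiece, read by AlphaScreen after 30 min at room temperature.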
SARS PLP yeast: SARS-CoV PLP inhibition in yeast; S. cerevisiae expressing SARS-CoV PLpro, growth rescue; Potency, µM (highest dose often 32.9 µM), for inactives: top-dose activity, positive = growth rescue, most hits filed as activators; hit rate 0.19% among 330,000; AID 485353; calls by dose curve; note: potency is the fitted concentration of half-maximal effect; 0% is about no effect; nearly all actives have a fitted effect of over 55% in size
Shiga toxin inh: Shiga toxin inhibition; Vero cells, Shiga toxin protein synthesis inhibition reporter; inhibition, % at 38.7 µM; hit rate 9.2% among 290,000; in the data active = inhibition mostly above about 28%, no sharp cut-off; inactive = mostly below about 43%; note: 0% is about no effect
AmpC detergent: AmpC beta-lactamase inhibition with detergent present; Potency, µM (series often up to 114 µM), for the others: at the highest dose activity change, negative = inhibition, most hits filed as inhibitors; P00811; AmpC hydrolysis of nitrocefin, absorbance 480 nm, 0.01% Triton; hit rate 0.041% among 370,000;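 note: potency is the fitted concentration of half-maximal effect; 0% = no-compound wells and -100% = no-enzyme wells; nearly all actives have a fitted effect of over 25% in size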
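20 mM phosphate pH 7.0 + 0.01% (detergent screen) or 0.0001% Triton X-100; 5.3 nM AmpC reagent; cpd preinc 15 min RT; nitrocefin (800 uM stock) to start; A480 q20 s × 4 min; Activity was normalised to no-enzyme and no-compound control wells.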
Numbers without * were called inactive; ? = inconclusive; . = not tested or not shown; [ ] = dose if it differs, or a comment. Unless noted, calls come from the whole dose curve; as a rule, active = well fitted curve in the direction sought with a large enough effect; inconclusive = small, poorly fitted or top-dose-only effect, or another doubt; inactive = no such curve, though single readings can be large; an effect the other way counts as inactive or inconclusive.

SMILES	CHX counter	AmpC inh no detg	AMA1-RON2 inh	SARS PLP yeast	Shiga toxin inh	AmpC detergent
Cc1ccc(Cn2c(SCC(=O)NCc3ccccc3)nc3ccsc3c2=O)cc1	.	.	.	.	.	6%
NS(=O)(=O)c1ccc2nc(NC(=O)C3CCCO3)sc2c1 (centres undefined)	3	-12%	-7%[2.32 µM]	-9%	38	-8%
COc1ccc(/C=N/NC(=S)N[C@H]2CC3CCC2C3)cc1 (some centres undefined)	13*	-37%	55%	2%	18	-5%
O=C(CSc1nnnn1C1CCCC1)c1ccc2c(c1)OCCO2	33*	-25%	-2%	-5%	50	-10%
COC(=O)c1sc(NC(=O)COc2ccccc2)nc1C	23*	-34%	-1%	-2%	28	-12%
Cc1cc2ncn(/N=C/c3cc(Br)ccc3O)c2cc1C	-3	-14%	.	12%	23	-4%
CCc1ccc(OC(=O)c2ccn(CC)n2)cc1	40*	-2%	9%	12%	150*	3%
O=C(Nc1cccc(F)c1)c1c(F)c(F)c(F)c(F)c1F	4	-4%	23%	-21%	-11	-3%
N#Cc1ccccc1OCC(=O)Nc1ccc2c(c1)OCCCO2	50*	-1%	11%	-17%	77*	4%
N#Cc1nc(-c2ccco2)oc1NCCN1CCOCC1	0	-10%	-6%	3%	-9	?
COc1ccccc1NC(=O)NC1CCCCCCC1	14	63%	-4%	-7%	35	-5%
CC(=O)C[C@@H](O)CC(=O)[C@@H]1OC(=O)CCCCCc2ccccc21	.	-13%	-6%	5%	.	.
O=S(=O)(c1ccc2c(c1)OCCO2)N1CCN(S(=O)(=O)c2ccc3nc(Cl)c(Cl)nc3c2)CC1	27*	.	.	.	18	.
Cc1ccccc1NC(=O)c1ocnc1C	1	-17%	2%	-6%	0	-5%
COc1ccccc1NC(=O)C1CCN(S(=O)(=O)c2ccc3[nH]c4c(c3c2)CCCCC4)CC1	.	.	.	.	.	2%
O=C(CCn1c(=S)oc2ccccc21)N1CCCCC1	26*	25%	-15%	3%	24	8%
CCn1c(SCC(=O)NC(=O)Nc2ccc3c(c2)OCCO3)nnc1-c1cccs1	18*	-17%	-3%	3%	46	-11%
COc1ccc(C(=O)O/N=C(\N)c2ccccc2)cc1	3	-16%	17%	-12%	-15	-7%
COc1ccc(-c2cc3ccc(OCC(=O)NCC4CCC(C(=O)O)CC4)cc3oc2=O)cc1 (centres undefined)	27*	-25%	-2%	?	29*	1%
C/C(NC(=O)c1ccccc1F)=C1\C(=O)C[C@@H]2[C@H]1C2(C)C	14*	-6%	-2%	-1%	35	?
O=C(Nc1ccc2nc(-c3cccs3)[nH]c2c1)c1cccs1	2	-41%	-20%	-7%	-6	?
N#Cc1cc(NC(=O)c2ccc(Cl)cc2)ccc1Sc1ccccc1	.	.	0%	.	.	.
CC(C(=O)Nc1ccc2c(c1)OCCO2)N(C)Cc1c(F)cccc1Cl (centres undefined)	26	-7%	-19%	-7%	25	3%
O=C(Nc1ccccc1Cl)c1ccc(COc2ccc3c(c2)CCC3)cc1	25*	-17%	-1%[11.6 µM]	12%	60*	-13%
Cn1nc(C(F)(F)F)c(-c2ccc(Br)cc2)c1NC(=O)c1ccco1	-1	59%	-6%	-10%	-10	0%
SMILES	CHX counter	AmpC inh no detg	AMA1-RON2 inh	SARS PLP yeast	Shiga toxin inh	AmpC detergent
CCOc1nc(C)ccc1-c1noc(-c2ccccc2OC)n1	24*	54%	24%	3%	39	-12%
O=C(Nc1ccc(Br)cc1Br)Nc1cccc2[nH]c([C@@H]3O[C@H](CO)[C@@H](O)[C@H](O)[C@H]3O)nc12	.	.	-3%	.	.	.
Cc1cc(C)c(C#N)c(Sc2nnnn2-c2ccccc2)n1	-4	0.56µM*	-2%	0%	-3	?
CCOC(=O)c1c(C)[nH]c(C)c1C(=O)COC(=O)c1ccc(S(=O)(=O)N(CC)CC)cc1	-5	10%	-18%	1%	-4	-10%
Cc1cc(C)n(-c2nnc(Nc3ccc(C)c(Cl)c3)c3ccccc23)n1	.	.	.	.	.	9%
CC(=O)Nc1ccc(NC(=S)Nc2ccc(Br)cc2)cc1	-2	-23%	18%	-1%	0	10%
COc1cccc(OCc2cc(C(=O)N3C[C@H]4C[C@@H](C3)c3cccc(=O)n3C4)no2)c1	60*	31%	5%	0%	52*	-3%
Cc1ccc(C(=O)Nc2ccc3c(c2)OCCO3)c(C)c1	-3	-19%	1%	-5%	-9	?
COc1ccc(OC)c(C(=O)c2coc3ccc(O)cc23)c1	25*	-18%	-9%	-12%	103*	1%
O=S(=O)(Nc1ccc(-c2cn3cccnc3n2)cc1)c1ccccc1	4	-37%	-11%	2%	10	-8%
Cc1ccccc1CN1C(=O)c2ccccc2S(=O)c2ccc(C(=O)NCCCN3CCOCC3)cc21 (centres undefined)	-2	195%	-8%	23%	-11	-15%
Cc1ccc(-n2ncc3c(Nc4ccc5c(c4)OCCO5)ncnc32)cc1C	.	.	.	.	.	7%
CN(CC(=O)Nc1ccccc1Br)C(=O)CNC(=O)c1ccc(Oc2ccccc2)cc1	60*	98%	-2%	6%	55*	-1%
O=C1C(=O)N(c2ccccn2)C(c2ccc(F)cc2)/C1=C(/O)c1ccc(Br)cc1 (centres undefined)	-4	-29%	8%	4%	.	-16%
COc1ccc(CN2CCSCC2)cc1O	-4	-22%	-10%	4%	-7	3%
Cc1ccc(C(C)C)c(OCCn2cc(C(=O)c3ccco3)c3ccccc32)c1	.	.	.	.	.	25%
O=C(N[C@@H](Cc1ccccc1)C(=O)NC1CCCCCC1)c1ccco1	53*	-3%	-3%	0%	98*	-11%
O=C(CCNc1cc(Cl)cc(Cl)c1)c1cccs1	18*	-14%	50%	-27%	43	?
CCCC(=O)NC(c1ccccc1)c1ccc2cccnc2c1O (centres undefined)	10	-13%	-77%	?	.	-3%
Cc1nn(Cc2ccc(F)cc2)c(Cl)c1/C=N/NC(=O)c1cccnc1	5	-3%	-2%	7%	22	1%
CC(=O)Nc1ccc(NC(=S)Nc2ccc(F)cc2)cc1	-1	1%	15%	-2%	20	2%
